According to PubChem BioAssay AID588690 (Broad Institute, 2011):
The campaign covered roughly 2,400 compounds. Fewer than 10 were called active. Inconclusive results (about 1%) are left out. Not all results are given here. Values without a mark were called inactive.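 How the source made its calls: active means highest replicate activation at or above 34% and every replicate reaching that threshold; inconclusive means meets only one of the two criteria; inactive means meets neither criterion.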

Molecular target: Protein FosB (Mus musculus) (UniProt P13346)
Sequence (P13346 whole entry, looked up): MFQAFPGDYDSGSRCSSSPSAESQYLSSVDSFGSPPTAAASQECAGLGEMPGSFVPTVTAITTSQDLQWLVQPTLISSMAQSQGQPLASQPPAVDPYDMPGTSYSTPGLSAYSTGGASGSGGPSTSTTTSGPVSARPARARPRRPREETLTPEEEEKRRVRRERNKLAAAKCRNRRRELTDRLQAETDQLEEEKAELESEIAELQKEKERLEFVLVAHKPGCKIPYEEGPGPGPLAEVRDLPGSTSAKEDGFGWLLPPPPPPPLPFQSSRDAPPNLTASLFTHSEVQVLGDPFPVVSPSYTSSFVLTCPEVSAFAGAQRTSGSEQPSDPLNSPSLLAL
Test: enhancers of delta FosB homodimer–AP-1 oligo binding – biochemical, fluorescence polarization, TAMRA-CDK5 oligo, cherry-picked samples, confirmation (AID 588690);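 further: higher polarization means more probe DNA bound by delta FosB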
Details: purified delta FosB, at 24.9 µM, active compounds read high, normalised: neutral wells 0, positive control 100

Structure (SMILES) | activation
CN(CC(=O)Nc1ccc(Cl)cc1)C(=O)CNC(=O)c1ccc2ccccc2c1 | 6.82%
C#CCOCCOCCOCCNc1nc(N2CCN(C(=O)C([C@@H](C)O)n3cc([C@@H](N)CCCCN)nn3)CC2)nc(N2CCN(C(=O)[C@H](CCCCN)n3cc(CN)nn3)CC2)n1 (stereo partly specified) | -0.353%
Cc1nn(Cc2ccc(Cl)cc2)c(Cl)c1/C=N/NC(=O)CNc1ccccc1F | 1.57%
Cc1ccc(C)c(NC(=O)C(OC(=O)c2ccc(C)s2)c2ccccc2)c1 (stereo unspecified) | -0.981%
Nc1nc(COC(=O)CCC(=O)c2ccc(Cl)cc2)nc(Nc2ccccc2)n1 | 0.207%
COc1ccc(Cn2c(=S)[nH]c3cc(C(=O)N4CCCCC4)ccc3c2=O)cc1 | -2.01%
COc1ccc(-c2cc(=O)oc3cc(OC(C)C(=O)Nc4ccc(CN5CCOCC5)cc4)ccc23)cc1 (stereo unspecified) | 0.361%
Cc1cc(NC(=O)CSc2nc3cc(Cl)ccc3c(=O)n2Cc2ccco2)no1 | 3.74%
O=C(Nc1nc(-c2ccc(-c3ccccc3)cc2)cs1)c1cnccn1 | 5.91%
O=C(Cn1nnc(-c2ccccc2)n1)NCc1ccc2c(c1)OCO2 | 5.36%
Cc1sc2ncnc(N3CCC(C(=O)Nc4nc5ccc(Cl)cc5s4)CC3)c2c1C | 5.08%
CC(Sc1nc(-c2ccccc2)cc(C(F)(F)F)n1)C(=O)Nc1ccc2c(c1)OCO2 (stereo unspecified) | 0.405%
COc1ccc2nc(/N=C(\N)NC(=O)Nc3ccccc3)nc(C)c2c1 | -5.43%
COc1ccc(-n2c(SCC(=O)Nc3sc4c(c3C#N)CCCC4)nnc2-c2ccc(O)cc2)cc1 | 2.22%
O=C(Cc1nc2ccccc2[nH]c1=O)c1ccc(Cl)cc1 | 3.64%
CCCCNC(=O)C(C)N(CCN(C)C)C(=O)CCCCCN1C(=O)NC(c2ccc(Cl)cc2)C(C(=O)OCc2ccccc2)=C1C (stereo unspecified) | 3.97%
O=C(/C=C/c1ccc(F)cc1)NCCNC(=O)/C=C/c1ccc(F)cc1 | 5%
COc1cccc(CNC(=O)c2nnn(CC(=O)Nc3cc(C)ccc3C)c2N)c1 | 0.657%
CC(=O)Nc1ccc(NC(=O)C(NS(=O)(=O)c2ccc3c(c2)OCCO3)C(C)C)cc1 (stereo unspecified) | 2.35%
COc1ccc(NS(=O)(=O)c2ccc(NC(=O)c3ccc(N(C)S(C)(=O)=O)cc3)cc2)cc1 | -1.03%
O=C(Nc1ccc2ccccc2c1)/C(=C/c1cccc(Br)c1)NC(=O)c1ccco1 | 5.71%
